# Assay outcomes from PubChem BioAssay.
# In the library only some 12% were active in any assay of this set; here they are far more common.
# AmpC no deterg – AmpC beta-lactamase inhibition without detergent; AmpC nitrocefin hydrolysis, absorbance 480 nm, 0.0001% Triton; Potency, µM (titrated, usually from 57.1 µM), for the others: at the top dose activity change, negative = inhibition, usual class: inhibitors; 0.52% of 330,000 active; AID 485341;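 further: plate controls were no compound for no effect and no enzyme for full effect; nearly all actives have a fitted effect of over 20% in size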
# Target sequence (P00811 whole entry, looked up): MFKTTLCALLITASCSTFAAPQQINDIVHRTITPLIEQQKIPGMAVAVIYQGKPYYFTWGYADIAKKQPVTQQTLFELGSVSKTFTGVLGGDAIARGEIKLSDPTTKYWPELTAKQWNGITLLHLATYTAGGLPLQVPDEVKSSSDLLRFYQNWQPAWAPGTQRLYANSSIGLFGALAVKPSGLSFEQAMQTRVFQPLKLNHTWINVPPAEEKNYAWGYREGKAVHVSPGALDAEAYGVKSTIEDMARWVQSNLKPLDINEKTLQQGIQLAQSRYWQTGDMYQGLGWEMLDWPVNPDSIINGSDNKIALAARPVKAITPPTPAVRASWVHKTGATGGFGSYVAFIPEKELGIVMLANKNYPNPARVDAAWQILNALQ
#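 AmpC (5.3 nM in the dispensed reagent) in 20 mM phosphate pH 7.0 with 0.01% (detergent screen) or 0.0001% Triton X-100 was preincubated with compounds for 15 min at room temperature. Nitrocefin was then added from an 800 uM solution, and hydrolysis was followed at 480 nm.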
# SARS PLpro yeast – blocks SARS-CoV papain-like protease in a yeast assay; S. cerevisiae expressing SARS-CoV PLpro, growth rescue; 0.19% of 330,000 active; AID 485353; Potency, µM (highest dose often 32.9 µM), inactives show at the highest dose activity, positive = growth rescue, most hits filed as activators; calls by dose curve; further: 0% is about no effect; nearly all actives have a fitted effect of over 55% in size
# AmpC detergent – blocks E. coli AmpC beta-lactamase in detergent assay; AmpC hydrolysis of nitrocefin, absorbance 480 nm, 0.01% Triton; 0.041% of 370,000 active; AID 485294; P00811; Potency, µM (series often up to 114 µM), inactives show at the top dose activity change, negative = inhibition, usual class: inhibitors;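 further: 0% = no-compound wells and -100% = no-enzyme wells; nearly all actives have a fitted effect of over 25% in size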
#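 20 mM phosphate pH 7.0 + 0.01% (detergent screen) or 0.0001% Triton X-100; 5.3 nM AmpC reagent; cpd preinc 15 min RT; nitrocefin (800 uM stock) to start; A480 q20 s × 4 min; Activity was normalised to no-enzyme and no-compound control wells.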
# Pf growth 48h – inhibits P. falciparum growth in the first generation, 48 h; P. falciparum luciferase growth in erythrocytes, 48 h; 5.9% of 310,000 active; AID 504832; Potency, µM (series often up to 28.7 µM), for inactives: top-dose activity change, negative = inhibition, usual class: inhibitors; further: on the % scale 0 is the no-effect control and ±100 the full control effect
#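 First compound was added to culture medium, then infected red cells at 0.1% parasitemia and 2% hematocrit (final). After incubation at 37 C under 5% CO2, luciferase detection reagent was dispensed and light output recorded.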
# Pf growth 96h – P. falciparum growth inhibition at 96 hour, primary screen for plastid delayed-death inhibitors | 6.9% of 320,000 active | Potency, µM (doses to about 28.7 µM), for inactives: at the top dose activity change, negative = inhibition, actives largely listed as inhibitors | P. falciparum luciferase reporter growth, 96 h; further: on the % scale 0 is the no-effect control and ±100 the full control effect
#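 Readout is luminescence from an integrated firefly luciferase in P. falciparum. Red cells, 2% hematocrit and 0.05% parasitemia final, were cultured with compound through two parasite generations (96 hours) at 37 C, 5% CO2.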
# Sm TGR inh – inhibitors of Schistosoma mansoni thioredoxin glutathione reductase. Potency, µM (top dose mostly 114 µM), for inactives: top-dose activity change, negative = inhibition, most hits filed as inhibitors. purified TGR, DTNB reduction, TNB absorbance 405 nm. 3% of 360,000 active. AID 485364; further: on the % scale 0 is the no-effect control and ±100 the full control effect; nearly all actives have a fitted effect of over 60% in size
#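 Kinetic colorimetric format: TGR-catalysed, NADPH-driven DTNB reduction monitored via TNB absorbance. Enzyme dispensed at 20 nM; compound exposure 15 min at room temperature before reaction start.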
# Numbers without * were called inactive; ? = inconclusive; / = not tested or not shown; [ ] = another dose, or the depositor's remark. Unless noted, the call rests on the fitted dose curve; in most records, active means well fitted curve in the direction sought with a large enough effect; inconclusive means small, poorly fitted or top-dose-only effect, or another doubt; inactive means no such curve, though single readings can be large; an effect the other way counts as inactive or inconclusive. Potency means the concentration at half of the fitted maximal effect.
SMILES,AmpC no deterg,SARS PLpro yeast,AmpC detergent,Pf growth 48h,Pf growth 96h,Sm TGR inh
CCS(=O)(=O)c1ncc(Cl)c(C(=O)Nc2c(C(=O)Nc3cccc(C)c3)oc3ccccc23)n1,/,/,10.9%,/,/,3.0%
CCOC(=O)c1ccc(N2Cc3ccccc3C2)cc1O,-47.1%,-3.4%,2.9%,4.15µM*,2.2%,-18.8%
Cc1cccc(-c2n[nH]c(=S)n2Cc2ccccc2)c1,-7.3%,8.91µM*,-1.3%,6.4%,-16.9%,-22.8%
CN1CCN(Cc2nc3ccccc3c(=O)n2CC#N)CC1,-19.2%,1.0%,-7.4%,-4.0%,4.4%,5.4%
Oc1ccc(Cl)cc1CNCc1ccc(F)cc1,-12.5%,6.3%,-1.8%,5.22µM*,5.22µM*,-6.9%
COc1ccc(C2NCc3ccccc3-n3cccc32)cc1 (stereo not drawn),-18.1%,-2.1%,-14.3%,/,-3.4%,0.0%
CC(=O)c1ccc(N2CCN(C(C)C(=O)NC3CCCc4ccccc43)CC2)cc1 (stereo not drawn),44.6%,15.9%,?,-21.0%,0.0%,-11.1%
COCCn1c(SCC(=O)Nc2cc(C)cc(C)c2)nc2ccccc2c1=O,53.9%,-3.5%,?,-27.9%,149.3%,4.8%
C(=C\c1nnc2c3ccccc3ncn12)/c1ccccc1,?,-9.7%,-6.5%,128.5%,165.9%,-4.8%
COc1ccc(C(=O)Cn2c(NCCCl)nc3ccccc32)cc1,-4.9%,4.4%,0.4%,-2.5%,?,2.5%
O=C1c2ccccc2C(=O)c2[nH]c(=O)[nH]c21,-13.0%,-1.6%,-16.8%,/,1.65µM*,-31.7%
CCOC(=O)c1c(NC(=O)CN(CC)CC)sc2c1CCC2,33.1%,-10.8%,0.9%,11.7µM*,33.2%,-28.3%
Cn1c(=O)c2c(nc(N3CCN(Cc4ccccc4)CC3)n2CCSc2ncccn2)n(C)c1=O,-6.6%,2.4%,-0.6%,23.7%,?,3.6%
COc1cc(C2SCC(=O)N2Cc2ccccc2)ccc1O (stereo not drawn),-7.7%,-2.1%,0.0%,2.2%,9.28µM*,-9.7%
CCc1nnc(NS(=O)(=O)c2ccc(NC(=S)NC(=O)c3ccc(OC)c(OC)c3)cc2)s1,-18.8%,13.5%,-0.1%,-2.4%,-28.3%,39.8µM*
COC(=O)C1=C(c2ccc(OC(F)(F)F)cc2)C[C@@H]2CC[C@H]1N2C(=O)NCc1cc(C)oc1C(F)(F)F,9.5%,1.3%,-8.0%,11.7µM*,8.28µM*,-10.4%
O=C(CSc1nc2ccccc2s1)N1N=C(c2cccs2)CC1c1ccc(F)cc1 (stereo not drawn),-24.3%,3.1%,2.7%,-20.2%,?,3.7%
CN(C)c1ccc(N=Cc2ccco2)cc1,30.8%,-5.9%,-5.0%,0.828µM*,?,31.6µM*
O=C(O)C1Nc2c(Cl)cc(Cl)cc2C2C=CCC12 (stereo not drawn),12.6µM*,7.2%,?,14.4%,?,?
COc1cc(/C=C/C(=O)Nc2ccc3[nH]c(=O)[nH]c3c2)cc(OC)c1OC,8.5%,1.3%,-3.7%,10.4µM*,-10.4%,-15.4%
CC1(C)CC(=O)C(C=NCCN2CCN(C(=O)Cc3ccccc3)CC2)=C(O)C1,32.0%,2.7%,-18.4%,/,?,4.7%[11.4 µM]
COc1cc(/C=N/NC(=O)CC23CC4CC(CC(C4)C2)C3)cc(Br)c1OCC(=O)N(C)C,384.4%,13.5%,2.0%,13.1µM*,?,-1.2%
CCOc1cc2c(cc1OCC)-n1cccc1C(c1ccccc1F)NC2 (stereo not drawn),115.7%,2.4%,1.0%,8.28µM*,?,7.1%
Cc1noc(C)c1COc1ccc(C(=O)OCC(=O)Nc2cccc(S(=O)(=O)N3CCOCC3)c2)cc1,13.7%,-19.5%,-13.8%,-28.7%,5.22µM*,-5.0%
S=C1NCN(C2CCCCC2)CN1CCc1ccccc1,2.0%,0.3%,5.7%,4.65µM*,1.85µM*,-0.1%
SMILES,AmpC no deterg,SARS PLpro yeast,AmpC detergent,Pf growth 48h,Pf growth 96h,Sm TGR inh
O=C(N/N=C/c1ccccc1)NC1CCCCC1,-10.4%,-18.1%,?,58.8%,33.5%,-9.9%
COCc1nnc(NC(=O)CCS(=O)(=O)c2ccccc2)s1,-13.2%,6.6%,-0.4%,-19.2%,19.5%,-2.1%
O=C(Nc1ccc(O)c(-c2nc3ccccc3s2)c1)c1cccs1,-28.7%,0.8%,?,-3.7%,2.1%,-6.9%
COc1ccc(Cn2c(=O)c3oc4ccccc4c3n(Cc3cccc(C(F)(F)F)c3)c2=O)cc1,/,/,-6.4%,/,/,4.6%
CN1CCN(CC(=O)c2ccccc2F)CC1,-17.6%,2.7%,4.4%,-23.9%,-12.4%,11.2µM*
COc1ccc(NCc2nnc(SCC(=O)Nc3ccc(OC)cc3)n2C)cc1,1.8%,-5.1%,-1.6%,-10.6%,1.9%,15.3%
Cc1ccc(C(c2c(C)nn(-c3ccccc3)c2N)c2c(C)nn(-c3ccccc3)c2N)cc1,235.6%,3.9%,-6.2%,10.4µM*,13.1µM*,-8.8%
Cc1ccc(S(=O)(=O)n2cc(-c3ccccc3)c3ccccc32)cc1,-12.2%,-0.3%,4.0%,2.62µM*,?,2.0%
Cc1nc(N2CCN(S(=O)(=O)c3cccc4nonc34)CC2)c2c3c(sc2n1)CCCC3,-13.9%,-0.4%,?,8.8%,/,-2.3%
COc1cc(/C=N/NC(=O)CC2(C)OCCO2)cc(Br)c1O,-15.1%,2.2%,0.5%,6.5%,17.4%,-9.0%
CCOC(=O)c1c(C)nc2sc(C(=O)Nc3ccccc3)c(N)c2c1-c1ccc(OC)cc1,-25.1%,4.2%,?,?,9.7%[5.75 µM],-2.7%
N#C/C(=C\C=C\c1ccccc1[N+](=O)[O-])C(=O)NCc1ccccc1,-42.8%,-3.9%,4.9%,3.7µM*,1.85µM*,3.5%
O=S(=O)(Nc1cc(Sc2cccc3cccnc23)c(O)c2ccccc12)c1ccc(F)cc1,-45.5%,-6.0%,-5.5%,2.62µM*,7.5%,3.55µM*
